# System: T1, MEK3
# T1 construct: gene MAP2K3
# Settings: concentration: 1 μM, replicates: in singlicate; n = 1
# 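Note: KINOMEscan kinase panel screen.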
row,SMILES,%Inh [%]
1,COc1ccc(Nc2nccc(N3CCC(NC(=O)Nc4cccc(C(C)=O)c4)C3)n2)cc1 (stereo not drawn) [GSK1379731],0
2,Fc1ccc(-c2nn3c(OCC(F)(F)F)cccc3c2-c2ccncc2)cc1 [GW514784],0
3,Cc1cn2c(=O)cc(N3CCOCC3)nc2n1Cc1cccc(Cl)c1Cl [GSK2334006],0
4,Fc1ccc(-c2ncn(CCCN3CCOCC3)c2-c2cccnc2)cc1 [SB-211743],26
5,C[C@@H](Oc1cc(-n2cnc3ccc(NC(=O)NC(C)(C)C)cc32)sc1C(N)=O)c1ccccc1Cl [GSK346294],0
6,Cc1ccc(C(=O)NCC(N)=O)cc1-n1c(C)cc(OCc2ccc(F)cc2F)c(Br)c1=O,0
7,c1ccc(-c2n[nH]cc2-c2ccnc3ccccc23)nc1 [GW271431],0
8,O=C1Cc2cc(Nc3nc(NCc4cccc(S(=O)(=O)C(F)(F)F)c4)ncc3C(F)(F)F)ccc2N1,15
9,NCC(NC(=O)c1cc(-c2cn[nH]c2)c(-c2ccnc3[nH]ccc23)s1)c1ccccc1.O=C(O)C(F)(F)F.O=C(O)C(F)(F)F (stereo not drawn) [GSK1325775],82
10,COc1ccc(Nc2nccc(N3CCC(NC(=O)Nc4cc(C)ccc4C)C3)n2)cc1 (stereo not drawn) [GSK1379741],0
11,CC(C)Oc1ccc2c(-c3ccnc(Nc4ccc(N5CCN(C)CC5)cc4)n3)cnn2n1 [GW696155],43
12,O=C(c1ccc(-c2cc(-c3c[nH]nc3-c3ccccn3)ccn2)cc1)N1CCOCC1 [GW812171],38
13,CN(C(=O)c1ccc(-c2cc(-c3c[nH]nc3-c3ccccn3)ccn2)cc1)C1CCOCC1 [GW810083],14
14,O=C(Nc1cccc(-c2nn3ncccc3c2-c2ccnc(Nc3cccc(C(F)(F)F)c3)n2)c1)c1c(F)cccc1F [GSK299495],0
15,Cl.Oc1cccc(Nc2ccnc3cc(-c4ccncc4)ccc23)c1 [GW494601],0
16,O=c1cc(N2CCOCC2)nc2n(Cc3cccc(F)c3)ccn12 [GSK2297430],0
17,COc1ccc(CNC(=O)NC2CCN(c3ccnc(Nc4ccc(OC)cc4)n3)C2)cc1 (stereo not drawn) [GSK1379727],0

row,SMILES,%Inh [%]
1,CC(C)(CN)c1nc(-c2ccc(Cl)c(O)c2)c(-c2ccncc2)[nH]1.O=C(O)C(F)(F)F [SB-477794],0
2,CCc1nc(-c2cccc(C)c2)c(-c2ccnc(NCc3ccccc3)c2)s1,0
3,CCc1ccnc(/C=C/c2n[nH]c3cc(Sc4ccccc4C(=O)NC)ccc23)c1,0
4,Cc1nnc(-c2ccc(C)c(-c3ccc(C(=O)Nc4ccc(NS(C)(=O)=O)cc4)cc3)c2)o1 [GW702865],0
5,Cc1nnc(-c2ccc3ncc(-c4ccc(S(C)=O)cc4)n3c2)o1 (stereo not drawn),6
6,CC(=O)Nc1ccc(COc2ccc(Nc3ccnc4cc(-c5ccccn5)ccc34)cc2)cc1.Cl [GW440148],0
7,CCn1cnc2c(N)ncnc21 [GW345098],26
8,Cc1nnc(-c2ccc3occ(-c4ccc(C(C)O)cc4)c3c2)o1 (stereo not drawn),11
9,O=c1cc(N2CCOCC2)nc2n(Cc3cccc(Cl)c3Cl)c(C3CC3)nn12 [GSK2358994],22
10,O=C(NCCCN1CCOCC1)c1cccc(Nc2nccc(Nc3ccc(Oc4ccccc4)cc3)n2)c1 [GW663929],7
11,[2H]C([2H])(c1cccc(C(F)(F)F)c1C)n1ccn2c(=O)nc(N3CCOCC3)cc12 [GSK2336394],0
12,NS(=O)(=O)CCc1cccc(Nc2nccc(-c3c(-c4cccc(NC(=O)c5c(F)cccc5F)c4)nn4ccccc34)n2)c1 [GSK336735],12
13,CN1c2ccc(NCc3ccc(F)cc3)cc2-c2c(cnn2C)S1(=O)=O,13
14,COCCNC(=O)c1ccc(-c2cc(C(=O)NC3CC3)cc(F)c2C)cc1 [GW868318],29
15,N#Cc1ccc(-c2cc(-c3c[nH]nc3-c3ccccn3)ccn2)cc1 [GW693028],0
16,O=C(NOCC1CC1)c1ccc(F)c(F)c1Nc1ccc(I)cc1Cl,0

# Reference: PMC5540273 (PLoS ONE, 2017)
